# Source: the supplement of paper PMC6411743
# ± gives the standard deviation of the averaged measurements. Of roughly 6,500 targets only a part is listed; those with the largest changes were picked by preference.
# Experiments:
# Experiment in all cases: NP40-soluble protein abundance relative to vehicle (solubility fold change) (ratio); higher = more soluble protein in presence of ATP
# A0A087WWP8 = A0A087WWP8 (UniProt Q5VWQ0)
# Method in brief: (§1)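 Values are fold changes against the detergent-processed vehicle, based on vsn-normalised intensities. Jurkat crude lysate was treated at eight concentrations from 0.1 to 10 mM (10 min at room temperature, then 3 min at 37 °C), solubilised with 0.8% NP40 and benzonase, ultracentrifuged and analysed by TMT-labelled LC-MS/MS over three independent experiments.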
# A0A087WWS1|Q96FV9 = target: T1, A0A087WWS1|Q96FV9 (UniProt Q96FV9)
# T1 sequence (whole entry): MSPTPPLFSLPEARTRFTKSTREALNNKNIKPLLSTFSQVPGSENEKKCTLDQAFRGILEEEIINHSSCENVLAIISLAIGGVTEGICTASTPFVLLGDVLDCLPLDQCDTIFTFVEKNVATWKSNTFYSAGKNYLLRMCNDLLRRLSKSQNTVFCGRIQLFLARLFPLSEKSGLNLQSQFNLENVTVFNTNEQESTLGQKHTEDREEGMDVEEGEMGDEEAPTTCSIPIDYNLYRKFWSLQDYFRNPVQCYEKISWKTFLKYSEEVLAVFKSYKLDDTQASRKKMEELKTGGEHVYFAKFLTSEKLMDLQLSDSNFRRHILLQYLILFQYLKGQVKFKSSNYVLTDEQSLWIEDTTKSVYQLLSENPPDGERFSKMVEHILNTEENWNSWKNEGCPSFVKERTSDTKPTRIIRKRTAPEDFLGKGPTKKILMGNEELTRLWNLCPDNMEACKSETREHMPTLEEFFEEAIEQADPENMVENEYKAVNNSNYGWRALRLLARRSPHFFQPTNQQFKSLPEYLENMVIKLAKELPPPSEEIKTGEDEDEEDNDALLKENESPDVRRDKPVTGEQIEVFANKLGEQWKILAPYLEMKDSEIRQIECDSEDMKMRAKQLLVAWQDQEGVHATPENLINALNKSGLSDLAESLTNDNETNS
# Method in brief: as §1
# A0A087WXC5|O95299|H7C2X4 = A0A087WXC5|O95299|H7C2X4 (UniProt O95299)
# Method in brief: as §1
# [1] = target: A0A087WY00|F8W6H6|Q9Y4I1|Q9Y4I1-2|Q9Y4I1-3|G3V394 (UniProt Q9Y4I1)
# Method in brief: as §1
# A0A087WYG2|E9PFH7|Q9UPT6 = target: T2, A0A087WYG2|E9PFH7|Q9UPT6 (UniProt Q9UPT6)
# T2 sequence (whole entry): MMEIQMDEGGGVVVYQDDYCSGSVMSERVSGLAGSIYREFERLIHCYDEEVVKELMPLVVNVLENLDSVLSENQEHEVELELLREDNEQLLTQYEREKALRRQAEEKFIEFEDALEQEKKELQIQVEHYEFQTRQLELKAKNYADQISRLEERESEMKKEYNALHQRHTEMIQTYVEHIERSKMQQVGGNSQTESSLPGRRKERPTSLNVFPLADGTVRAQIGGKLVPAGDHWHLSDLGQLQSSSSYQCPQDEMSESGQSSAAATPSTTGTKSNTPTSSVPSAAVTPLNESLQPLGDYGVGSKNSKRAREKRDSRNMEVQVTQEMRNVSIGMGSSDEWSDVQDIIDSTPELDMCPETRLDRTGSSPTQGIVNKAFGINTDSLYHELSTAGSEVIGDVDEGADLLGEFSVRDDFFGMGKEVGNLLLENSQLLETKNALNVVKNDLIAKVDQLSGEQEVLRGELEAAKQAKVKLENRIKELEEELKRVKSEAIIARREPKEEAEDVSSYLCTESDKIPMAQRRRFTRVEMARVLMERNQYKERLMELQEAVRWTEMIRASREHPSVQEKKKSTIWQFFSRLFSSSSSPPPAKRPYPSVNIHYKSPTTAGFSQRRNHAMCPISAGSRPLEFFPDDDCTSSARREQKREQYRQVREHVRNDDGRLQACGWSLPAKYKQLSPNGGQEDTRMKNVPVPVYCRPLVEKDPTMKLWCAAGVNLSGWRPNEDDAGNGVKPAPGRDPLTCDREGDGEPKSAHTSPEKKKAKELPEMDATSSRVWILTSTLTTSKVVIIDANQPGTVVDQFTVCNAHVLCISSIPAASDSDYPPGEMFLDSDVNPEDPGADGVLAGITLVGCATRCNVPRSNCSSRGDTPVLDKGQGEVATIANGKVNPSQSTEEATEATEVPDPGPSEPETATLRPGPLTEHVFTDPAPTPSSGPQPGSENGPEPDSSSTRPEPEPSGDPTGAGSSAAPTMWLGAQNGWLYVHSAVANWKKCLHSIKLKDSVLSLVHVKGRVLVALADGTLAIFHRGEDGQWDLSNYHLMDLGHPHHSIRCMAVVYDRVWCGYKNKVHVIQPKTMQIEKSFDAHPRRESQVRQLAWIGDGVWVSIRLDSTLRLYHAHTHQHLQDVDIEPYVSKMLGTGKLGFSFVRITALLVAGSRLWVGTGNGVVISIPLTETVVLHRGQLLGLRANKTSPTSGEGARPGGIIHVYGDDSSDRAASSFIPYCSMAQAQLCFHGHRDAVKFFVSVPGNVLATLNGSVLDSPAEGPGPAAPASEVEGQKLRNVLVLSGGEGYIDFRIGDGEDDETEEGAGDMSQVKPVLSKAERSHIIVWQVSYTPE
# Method in brief: as §1
# A0A087WWP8, sequence (Q5VWQ0 whole entry): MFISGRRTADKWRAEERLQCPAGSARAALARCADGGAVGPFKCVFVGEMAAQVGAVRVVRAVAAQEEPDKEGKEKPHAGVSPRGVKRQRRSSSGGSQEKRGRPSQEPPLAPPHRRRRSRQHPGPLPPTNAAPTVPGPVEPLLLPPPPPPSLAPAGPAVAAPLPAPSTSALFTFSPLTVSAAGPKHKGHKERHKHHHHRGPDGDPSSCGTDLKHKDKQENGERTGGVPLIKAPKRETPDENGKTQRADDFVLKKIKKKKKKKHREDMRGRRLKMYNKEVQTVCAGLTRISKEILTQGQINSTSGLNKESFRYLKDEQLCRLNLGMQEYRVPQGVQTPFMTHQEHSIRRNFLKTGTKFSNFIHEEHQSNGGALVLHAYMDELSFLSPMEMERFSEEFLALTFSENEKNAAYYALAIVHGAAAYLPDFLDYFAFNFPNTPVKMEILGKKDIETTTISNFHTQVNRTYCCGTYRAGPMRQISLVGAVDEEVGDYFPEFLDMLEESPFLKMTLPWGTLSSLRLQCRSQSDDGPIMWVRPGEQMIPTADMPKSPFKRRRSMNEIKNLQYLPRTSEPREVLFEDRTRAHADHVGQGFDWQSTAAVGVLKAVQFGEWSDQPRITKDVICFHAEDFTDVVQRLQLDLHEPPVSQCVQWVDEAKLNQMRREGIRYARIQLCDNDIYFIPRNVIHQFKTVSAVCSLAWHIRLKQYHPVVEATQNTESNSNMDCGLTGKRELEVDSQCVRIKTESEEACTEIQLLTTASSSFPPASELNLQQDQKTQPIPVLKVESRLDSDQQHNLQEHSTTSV
# A0A087WXC5|O95299|H7C2X4, sequence (O95299 whole entry, one chain of several): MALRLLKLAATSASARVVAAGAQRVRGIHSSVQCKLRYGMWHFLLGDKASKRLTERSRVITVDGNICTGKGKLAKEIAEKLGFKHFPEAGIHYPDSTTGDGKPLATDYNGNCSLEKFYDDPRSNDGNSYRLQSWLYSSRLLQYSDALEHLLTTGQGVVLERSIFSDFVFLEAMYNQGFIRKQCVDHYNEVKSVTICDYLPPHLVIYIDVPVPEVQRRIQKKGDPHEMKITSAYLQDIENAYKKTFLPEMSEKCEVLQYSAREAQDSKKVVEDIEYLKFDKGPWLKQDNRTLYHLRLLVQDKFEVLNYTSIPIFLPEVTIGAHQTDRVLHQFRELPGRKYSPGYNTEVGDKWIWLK
# A0A087WY00|F8W6H6|Q9Y4I1|Q9Y4I1-2|Q9Y4I1-3|G3V394, sequence (Q9Y4I1 whole entry, one chain of several): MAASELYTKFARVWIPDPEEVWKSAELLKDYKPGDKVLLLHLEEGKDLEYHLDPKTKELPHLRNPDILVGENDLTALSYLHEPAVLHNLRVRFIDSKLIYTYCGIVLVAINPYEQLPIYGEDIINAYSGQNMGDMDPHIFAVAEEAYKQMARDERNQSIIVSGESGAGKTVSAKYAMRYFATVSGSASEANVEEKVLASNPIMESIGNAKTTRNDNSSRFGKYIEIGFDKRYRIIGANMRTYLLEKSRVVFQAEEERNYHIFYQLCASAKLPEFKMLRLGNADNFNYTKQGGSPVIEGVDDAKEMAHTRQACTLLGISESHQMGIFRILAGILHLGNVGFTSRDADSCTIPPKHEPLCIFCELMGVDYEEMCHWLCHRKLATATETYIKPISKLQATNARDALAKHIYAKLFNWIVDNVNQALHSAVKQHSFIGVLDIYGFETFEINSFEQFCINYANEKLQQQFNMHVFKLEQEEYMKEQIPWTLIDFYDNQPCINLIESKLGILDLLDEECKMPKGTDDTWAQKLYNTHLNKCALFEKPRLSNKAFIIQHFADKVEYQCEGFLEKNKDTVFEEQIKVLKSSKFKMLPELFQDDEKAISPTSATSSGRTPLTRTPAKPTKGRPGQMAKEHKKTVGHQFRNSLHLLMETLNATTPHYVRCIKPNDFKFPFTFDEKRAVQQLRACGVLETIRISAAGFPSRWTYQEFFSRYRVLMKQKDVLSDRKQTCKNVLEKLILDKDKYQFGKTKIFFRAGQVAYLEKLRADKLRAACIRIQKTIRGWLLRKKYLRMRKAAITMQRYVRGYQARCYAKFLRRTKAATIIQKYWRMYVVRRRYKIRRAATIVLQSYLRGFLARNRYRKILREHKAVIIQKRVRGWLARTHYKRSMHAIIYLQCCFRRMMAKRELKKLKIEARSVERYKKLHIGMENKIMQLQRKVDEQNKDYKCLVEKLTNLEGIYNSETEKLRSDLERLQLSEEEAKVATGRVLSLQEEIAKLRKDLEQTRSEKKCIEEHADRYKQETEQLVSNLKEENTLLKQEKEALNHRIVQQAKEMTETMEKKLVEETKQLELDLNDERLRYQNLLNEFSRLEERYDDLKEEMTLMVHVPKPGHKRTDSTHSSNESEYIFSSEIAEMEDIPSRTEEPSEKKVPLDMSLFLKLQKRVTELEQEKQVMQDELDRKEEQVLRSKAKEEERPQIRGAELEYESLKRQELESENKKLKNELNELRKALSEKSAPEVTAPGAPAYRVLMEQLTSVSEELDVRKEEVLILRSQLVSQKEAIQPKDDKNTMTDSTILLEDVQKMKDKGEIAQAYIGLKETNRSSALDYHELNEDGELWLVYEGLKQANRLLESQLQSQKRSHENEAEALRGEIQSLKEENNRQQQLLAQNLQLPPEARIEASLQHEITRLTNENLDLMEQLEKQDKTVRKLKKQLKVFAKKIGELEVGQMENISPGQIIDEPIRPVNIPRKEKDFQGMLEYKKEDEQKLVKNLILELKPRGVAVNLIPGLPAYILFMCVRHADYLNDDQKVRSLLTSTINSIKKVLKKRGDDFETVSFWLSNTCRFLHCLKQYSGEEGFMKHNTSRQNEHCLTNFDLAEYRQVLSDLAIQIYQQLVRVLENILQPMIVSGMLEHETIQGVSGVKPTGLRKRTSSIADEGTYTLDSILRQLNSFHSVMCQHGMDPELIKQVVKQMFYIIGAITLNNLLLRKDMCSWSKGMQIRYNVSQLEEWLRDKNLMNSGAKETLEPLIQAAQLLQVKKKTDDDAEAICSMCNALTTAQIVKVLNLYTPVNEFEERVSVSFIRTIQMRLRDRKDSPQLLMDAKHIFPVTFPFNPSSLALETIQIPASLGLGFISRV
structure (smiles),measurement,setting,value
Nc1ncnc2c1ncn2[C@@H]1O[C@H](COP(=O)(O)OP(=O)(O)OP(=O)(O)O)[C@@H](O)[C@H]1O [adenosine triphosphate],NP40-soluble protein abundance,A0A087WWP8; concentration: 6mM,1.68 ± 0.048
same,NP40-soluble protein abundance,A0A087WWP8; concentration: 8mM,1.68 ± 0.069
same,NP40-soluble protein abundance,A0A087WWP8; concentration: 10mM,1.69 ± 0.063
same,NP40-soluble protein abundance,A0A087WWS1|Q96FV9; concentration: 1mM,1.509 ± 0.011
same,NP40-soluble protein abundance,A0A087WWS1|Q96FV9; concentration: 2mM,1.65 ± 0.068
same,NP40-soluble protein abundance,A0A087WWS1|Q96FV9; concentration: 4mM,1.89 ± 0.099
same,NP40-soluble protein abundance,A0A087WWS1|Q96FV9; concentration: 6mM,2.14 ± 0.2
same,NP40-soluble protein abundance,A0A087WWS1|Q96FV9; concentration: 8mM,2.31 ± 0.075
same,NP40-soluble protein abundance,A0A087WWS1|Q96FV9; concentration: 10mM,2.4 ± 0.13
same,NP40-soluble protein abundance,A0A087WXC5|O95299|H7C2X4; concentration: 1mM,1.03 ± 0.024
same,NP40-soluble protein abundance,A0A087WXC5|O95299|H7C2X4; concentration: 2mM,1.02 ± 0.033
same,NP40-soluble protein abundance,A0A087WXC5|O95299|H7C2X4; concentration: 4mM,0.982 ± 0.034
same,NP40-soluble protein abundance,A0A087WXC5|O95299|H7C2X4; concentration: 6mM,1 ± 0.022
same,NP40-soluble protein abundance,A0A087WXC5|O95299|H7C2X4; concentration: 8mM,1.02 ± 0.023
same,NP40-soluble protein abundance,A0A087WXC5|O95299|H7C2X4; concentration: 10mM,1 ± 0.034
same,NP40-soluble protein abundance,[1]; concentration: 1mM,2.94 ± 0.086
same,NP40-soluble protein abundance,[1]; concentration: 2mM,2.89 ± 0.071
same,NP40-soluble protein abundance,[1]; concentration: 4mM,2.94 ± 0.14
same,NP40-soluble protein abundance,[1]; concentration: 6mM,2.96 ± 0.19
same,NP40-soluble protein abundance,[1]; concentration: 8mM,2.96 ± 0.088
same,NP40-soluble protein abundance,[1]; concentration: 10mM,2.84 ± 0.062
same,NP40-soluble protein abundance,A0A087WYG2|E9PFH7|Q9UPT6; concentration: 1mM,0.979 ± 0.055
same,NP40-soluble protein abundance,A0A087WYG2|E9PFH7|Q9UPT6; concentration: 2mM,0.996 ± 0.054
same,NP40-soluble protein abundance,A0A087WYG2|E9PFH7|Q9UPT6; concentration: 4mM,0.993 ± 0.097
same,NP40-soluble protein abundance,A0A087WYG2|E9PFH7|Q9UPT6; concentration: 6mM,0.988 ± 0.094
same,NP40-soluble protein abundance,A0A087WYG2|E9PFH7|Q9UPT6; concentration: 8mM,0.959 ± 0.066
same,NP40-soluble protein abundance,A0A087WYG2|E9PFH7|Q9UPT6; concentration: 10mM,0.956 ± 0.029
